Measurements published in PubChem BioAssay (NCI).
Compounds without any hit were thinned out: in the full panel of roughly 83,000, 20% have a hit.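 Each cell line was grown in a 96-well plate and treated with one concentration of compound for 48 hours. Values below 10 were considered active.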 Unmarked numbers belong to inactive results. Active and inactive are the calls of the source.

Tested on: 786-0 renal
Assay: NCI-60 one-dose screen, 48 h (100 = growth as untreated, 0 = no growth, -100 = all killed)
Settings: 10 µM unless noted

Row | Compound | growth
1 | CO[C@H]1CC(c2ccc[nH]2)=N[C@]12O[C@@H](C)C[C@@H]1CCCCCCCc3ccc([nH]3)[C@H]12 | 11.7%
2 | COc1ccc2c(O)cc3c(c2c1)[C@H](CCl)CN3C(=O)c1cc2cc(NC(=O)CCN3CCOCC3)ccc2[se]1 | -59.8% (active)
3 | O=c1c(/C=C/c2c(O)ccc3ccccc23)nnc2sc(-c3cccc([N+](=O)[O-])c3)nn12 | 57%
4 | CC1(C)CCC[C@]23C(=O)O[C@](O)(C(=O)C4=C[C@@](C)(/C=C/CCCc5ccc6ccc7cccc8ccc5c6c78)CC[C@@]42O)[C@@H]13 | -79.3% (active)
5 | CCOC(=O)CC1C(CNC(=O)NC)OC(n2cnc3c(NC(=O)Nc4ccccc4)ncnc32)C1O[Si](C)(C)C(C)(C)C (stereo not drawn) | 76.1%
6 | COc1ccc(-c2ccc(-c3ccc(C(=N)N)nc3)s2)cc1 | -84.2% (active)
7 | COc1ccc(Cn2cc3c(c2)-c2oncc2CC3)cc1 | 72.5%
8 | O=[N+]([O-])c1ccc(Oc2cccc3c(Oc4ccc([N+](=O)[O-])cc4[N+](=O)[O-])cccc23)c([N+](=O)[O-])c1 | 108%
9 | CCCCCN(CCCCC)CC(O)c1c(Cl)ccc2ccccc12 (stereo not drawn) | 71.7%
10 | Cn1cc(-c2csc(-c3cn(C)c4ccc(F)cc34)n2)c2cnccc21 | -91.6% (active)
11 | CNC1=C([N+](=O)[O-])C(c2ccc(OC)cc2)C(C#N)=C(c2ccc[nH]2)O1 (stereo not drawn) | 106%
12 | Cc1cc(C(=O)Nc2cc(Nc3ncccc3-c3ncnc4nc[nH]c34)ccc2F)cc(C(C)(C)C#N)c1 | 63.5%
13 | COC(=O)CNC(=O)c1ccc(NC(=O)c2[nH]c(C)c(Cl)c2Cl)c(O[C@H]2CCNC2)c1 | 102%
14 | FC(F)(F)c1cccc(-c2nnn(Cc3cc(-c4cccc(Cl)c4)no3)n2)c1 | 105%
15 | O=C(Nc1ncc(Cc2ccccc2)s1)c1ccc2c(c1)OCCO2 | 33.1%
16 | CCOC(=O)c1ccc2c(c1)[n+](=O)c(C(C)=O)c(C(F)(F)F)n2[O-] | 11.4%
17 | O=C(Nc1ccccc1C(F)(F)F)C1=NCCCCN1 | 98.8%
18 | CCCCCC(C)(O)C(C(=O)O)c1ccccc1 (stereo not drawn) | 99.2%
19 | Nc1ncnc2c1N=C(c1ccc([N+](=O)[O-])cc1)CC(c1ccc3c(c1)OCO3)N2 (stereo not drawn) | 98.7%
20 | COc1cc2c(cc1OC)CC[N+](CCC[N+](C)(C)C)=C2 | 96.2%

Row | Compound | growth
21 | O=C1Nc2ccccc2/C1=C/c1cccn1CCCCCCn1c2ccccc2c(=O)c2ccccc21 | 103%
22 | CCCS(=O)(=O)Nc1cccc(Nc2ncnc3cc(NC(=O)CCl)ccc23)c1Cl | -88.2% (active)
23 | Cc1ccc(C23CCC(=O)N2CCc2cncn23)cc1 (stereo not drawn) | 108%
24 | Cc1ccc(-c2nn(CC(=O)N3CCOCC3)c(N)c2C#N)cc1 | 100%
25 | COC(=O)[C@H](C)NC(=O)[C@@H]1CCCN1C(=O)CNC(=O)[C@H](C)N | 98%
26 | O=C1c2c(c3c4cccnc4[nH]c3c3ccc4ccccc4c23)C(=O)N1O | 68.5%
27 | C#CCOc1cccc(Nc2ncnc3c(NC(=O)CCl)cccc23)c1 | -45.4% (active)
28 | COc1ccc(CNc2c3ccccc3nc3ccccc23)cc1OC | 25.4%
29 | COc1ccc(-c2csc(NC(=O)CSc3nc(C)cc(=O)[nH]3)n2)cc1 | 102%
30 | O=C(CNc1ncco1)Nc1ccc(S(=O)(=O)c2ccc(NC(=O)CNc3ncco3)cc2)cc1 | 20.9%
31 | Cc1c2cnccc2c(C)c2c1c1cc(C(=O)O)ccc1n2C | 22.3%
32 | COc1ccc(-c2cn(Cc3ccc4c(Br)cc(Br)c(O)c4n3)nn2)cc1 | 104%
33 | COC(=O)c1c(C(=O)OC)c2ccc3c4ncccc4ccc3n2c1C(=O)c1ccc(C)cc1 | 91%
34 | O=[N+]([O-])c1ccc(N/N=C\c2cc(Cl)ccc2O)nc1 | 34%
35 | COc1ccc(C(=O)/C=C/c2ccc(C)cc2)cc1S(N)(=O)=O | 40.8%
36 | CN1CCN(CC(=O)N(C)c2ccc(N=C(c3ccccc3)c3c(O)[nH]c4ccc([N+](=O)[O-])cc34)cc2)CC1 | 44.3%
37 | C=CC(=O)NCc1cccc(Nc2ncc(Br)c(NCCCNC(=O)C3CCC3)n2)c1 | -35.2% (active)
38 | Nc1nc(N)c2c(n1)NC(c1cccc(Nc3ccnc4cc(C(F)(F)F)ccc34)c1)CC(c1ccc(Cl)cc1)=N2 (stereo not drawn) | 68.9%
39 | C=C(C[n+]1ccccc1)[C@@H]1CC[C@]2(C(=O)OC)CC[C@]3(C)[C@H](CC[C@@H]4[C@@]5(C)CCC(=O)C(C)(C)[C@@H]5CC[C@]43C)[C@@H]12 | 101%

Tested on: COLO 205 colon
Assay: as above
Settings: 10 µM unless noted

Row | Compound | growth
40 | CO[C@H]1CC(c2ccc[nH]2)=N[C@]12O[C@@H](C)C[C@@H]1CCCCCCCc3ccc([nH]3)[C@H]12 | 7.52% (active)
41 | COc1ccc2c(O)cc3c(c2c1)[C@H](CCl)CN3C(=O)c1cc2cc(NC(=O)CCN3CCOCC3)ccc2[se]1 | -78.2% (active)
42 | O=c1c(/C=C/c2c(O)ccc3ccccc23)nnc2sc(-c3cccc([N+](=O)[O-])c3)nn12 | 84.4%
43 | CC1(C)CCC[C@]23C(=O)O[C@](O)(C(=O)C4=C[C@@](C)(/C=C/CCCc5ccc6ccc7cccc8ccc5c6c78)CC[C@@]42O)[C@@H]13 | -72.4% (active)
44 | CCOC(=O)CC1C(CNC(=O)NC)OC(n2cnc3c(NC(=O)Nc4ccccc4)ncnc32)C1O[Si](C)(C)C(C)(C)C (stereo not drawn) | 43%
45 | COc1ccc(-c2ccc(-c3ccc(C(=N)N)nc3)s2)cc1 | -52.2% (active)
46 | COc1ccc(Cn2cc3c(c2)-c2oncc2CC3)cc1 | 68.4%
47 | O=[N+]([O-])c1ccc(Oc2cccc3c(Oc4ccc([N+](=O)[O-])cc4[N+](=O)[O-])cccc23)c([N+](=O)[O-])c1 | 102%
48 | CCCCCN(CCCCC)CC(O)c1c(Cl)ccc2ccccc12 (stereo not drawn) | 72.9%
49 | Cn1cc(-c2csc(-c3cn(C)c4ccc(F)cc34)n2)c2cnccc21 | -80.1% (active)
50 | CNC1=C([N+](=O)[O-])C(c2ccc(OC)cc2)C(C#N)=C(c2ccc[nH]2)O1 (stereo not drawn) | 107%
51 | Cc1cc(C(=O)Nc2cc(Nc3ncccc3-c3ncnc4nc[nH]c34)ccc2F)cc(C(C)(C)C#N)c1 | 13.3%
52 | COC(=O)CNC(=O)c1ccc(NC(=O)c2[nH]c(C)c(Cl)c2Cl)c(O[C@H]2CCNC2)c1 | 110%
53 | FC(F)(F)c1cccc(-c2nnn(Cc3cc(-c4cccc(Cl)c4)no3)n2)c1 | 112%
54 | O=C(Nc1ncc(Cc2ccccc2)s1)c1ccc2c(c1)OCCO2 | -13.3% (active)
55 | CCOC(=O)c1ccc2c(c1)[n+](=O)c(C(C)=O)c(C(F)(F)F)n2[O-] | -78.3% (active)
56 | O=C(Nc1ccccc1C(F)(F)F)C1=NCCCCN1 | 110%
57 | CCCCCC(C)(O)C(C(=O)O)c1ccccc1 (stereo not drawn) | 118%
58 | Nc1ncnc2c1N=C(c1ccc([N+](=O)[O-])cc1)CC(c1ccc3c(c1)OCO3)N2 (stereo not drawn) | 96.2%
59 | COc1cc2c(cc1OC)CC[N+](CCC[N+](C)(C)C)=C2 | 108%

Row | Compound | growth
60 | O=C1Nc2ccccc2/C1=C/c1cccn1CCCCCCn1c2ccccc2c(=O)c2ccccc21 | 50.5%
61 | CCCS(=O)(=O)Nc1cccc(Nc2ncnc3cc(NC(=O)CCl)ccc23)c1Cl | -68.9% (active)
62 | Cc1ccc(C23CCC(=O)N2CCc2cncn23)cc1 (stereo not drawn) | 98.6%
63 | Cc1ccc(-c2nn(CC(=O)N3CCOCC3)c(N)c2C#N)cc1 | 122%
64 | COC(=O)[C@H](C)NC(=O)[C@@H]1CCCN1C(=O)CNC(=O)[C@H](C)N | 104%
65 | O=C1c2c(c3c4cccnc4[nH]c3c3ccc4ccccc4c23)C(=O)N1O | 57.6%
66 | C#CCOc1cccc(Nc2ncnc3c(NC(=O)CCl)cccc23)c1 | -55.5% (active)
67 | COc1ccc(CNc2c3ccccc3nc3ccccc23)cc1OC | 5.3% (active)
68 | COc1ccc(-c2csc(NC(=O)CSc3nc(C)cc(=O)[nH]3)n2)cc1 | 116%
69 | O=C(CNc1ncco1)Nc1ccc(S(=O)(=O)c2ccc(NC(=O)CNc3ncco3)cc2)cc1 | -59.9% (active)
70 | Cc1c2cnccc2c(C)c2c1c1cc(C(=O)O)ccc1n2C | -9.71% (active)
71 | COc1ccc(-c2cn(Cc3ccc4c(Br)cc(Br)c(O)c4n3)nn2)cc1 | 107%
72 | COC(=O)c1c(C(=O)OC)c2ccc3c4ncccc4ccc3n2c1C(=O)c1ccc(C)cc1 | 98.8%
73 | O=[N+]([O-])c1ccc(N/N=C\c2cc(Cl)ccc2O)nc1 | 50.1%
74 | COc1ccc(C(=O)/C=C/c2ccc(C)cc2)cc1S(N)(=O)=O | 95.8%
75 | CN1CCN(CC(=O)N(C)c2ccc(N=C(c3ccccc3)c3c(O)[nH]c4ccc([N+](=O)[O-])cc34)cc2)CC1 | 28.6%
76 | C=CC(=O)NCc1cccc(Nc2ncc(Br)c(NCCCNC(=O)C3CCC3)n2)c1 | -25.7% (active)
77 | Nc1nc(N)c2c(n1)NC(c1cccc(Nc3ccnc4cc(C(F)(F)F)ccc34)c1)CC(c1ccc(Cl)cc1)=N2 (stereo not drawn) | 29.5%
78 | C=C(C[n+]1ccccc1)[C@@H]1CC[C@]2(C(=O)OC)CC[C@]3(C)[C@H](CC[C@@H]4[C@@]5(C)CCC(=O)C(C)(C)[C@@H]5CC[C@]43C)[C@@H]12 | 56.1%
